Where “and” joins values, the source holds several entries; their conditions need not be identical. Equal values may be shown once. Where a name gives a salt, the structure may show the parent alone.
Legend:
Assay in all cases: cell viability relative to vehicle control; higher = less cytotoxic
Conditions in all cases: 10 µM
[1] = system: K562
Outline: (§1)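 Mutant clones made by CRISPR editing and their isogenic wild-type counterparts, from four leukaemia lines, were exposed to a single 10 µM dose of each library compound for 48 h. The supernatant was then removed and CellTiter-Glo luminescence was read. Viability was reported as percent of the on-plate vehicle control.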

[2] = system: MARIMO
Outline: as §1

[3] = system: MOLM14
Outline: as §1

[4] = system: OCI-AML2
Outline: as §1

| SMILES | cell viability ([1]; SRSF2 genotype: SRSF2 P95H/wt) | cell viability ([1]; SRSF2 genotype: SRSF2 wt/wt) [%] | cell viability ([2]; SRSF2 genotype: SRSF2 P95H/wt) [%] | cell viability ([2]; SRSF2 genotype: SRSF2 wt/wt) [%] | cell viability ([3]; SRSF2 genotype: SRSF2 P95H/wt) [%] | cell viability ([3]; SRSF2 genotype: SRSF2 wt/wt) [%] | cell viability ([4]; SRSF2 genotype: P95H/wt) [%] | cell viability ([4]; SRSF2 genotype: wt/wt) [%] |
| --- | --- | --- | --- | --- | --- | --- | --- | --- |
| COC(=O)C1=COC(OC2OC(CO)C(O)C(O)C2O)C2C(C)CC(=O)C12O (stereo unspecified) [Hastatoside] | 108% and 101% | 107 | 104 | 99.3 | 108 | 104 | 99.5 | 102 |
| CC1(C)S[C@@H]2[C@H](NC(=O)[C@H](NC(=O)N3CCNC3=O)c3ccccc3)C(=O)N2[C@H]1C(=O)O [Azlocillin sodium salt] | 90.4% and 87.6% | 81.5 | 82.3 | 92.1 | 86.4 | 88.6 | 88 | 91.8 |
| CC=C(C)C(=O)O [Tiglic acid] | 102% and 106% | 109 | 101 | 103 | 102 | 109 | 110 | 98 |
| Cc1ccc(-n2sc(=O)n(Cc3ccc(F)cc3)c2=O)cc1 | 78.6% and 73.5% | 78 | 67.2 | 72.6 | 47.6 | 61.8 | 50.6 | 50.9 |
| O=C(NC1CC1)c1cc(-c2cccs2)on1 [Isoxazole 9 (ISX-9)] | – | 53.5 | 58.5 | 63 | 46.8 | 35.5 | 74.8 | 74.7 |
| CCCC[S+]([O-])c1sc2nc(-c3cccs3)cc(-c3ccccc3)c2c1N (stereo unspecified) | 94.5% and 97% | 92.9 | 95 | 109 | 103 | 99.4 | 98.7 | 98.8 |
| COCCCc1sc(-c2ccccc2)nc1C(=O)Nc1ccccc1-c1nc2cc(CN3CCCC3)cnc2s1 | 75.7% and 55.8% | 76.6 | 82.7 | 83.6 | 76.7 | 92.5 | 52.1 | 76.2 |
| COc1cc(NC(=O)c2ccccn2)ccc1Cl | 85.2% and 86.2% | 94.1 | 87.1 | 92.4 | 99 | 95.3 | 88.4 | 80 |
| CC[C@H](Nc1ncnc2[nH]cnc12)c1oc2ccccc2c(=O)c1-c1cccc(F)c1 [Tenalisib (RP6530)] | 101% and 96% | 98.2 | 95.2 | 100 | 82.4 | 84.4 | 84.8 | 87.5 |
| CC=C(C)C(=O)OC1C(OC(C)=O)C2(CO)C(O)CC3(C)C(=CCC4C5(C)CCC(OC6OC(C(=O)O)C(OC7OC(CO)C(O)C(O)C7O)C(O)C6OC6OC(CO)C(O)C(O)C6O)C(C)(CO)C5CCC43C)C2CC1(C)C (stereo unspecified) [Escin] | – | 48.9 | 90.1 | 90.1 | 53.3 | 67.9 | 23.9 | 31.4 |
| C[C@H]1O[C@@H](O[C@H]2CC[C@@]3(C)[C@@H](CC[C@]4(C)[C@@H]3C=C[C@]35OC[C@@]6(CCC(C)(C)C[C@H]63)[C@@H](O)C[C@]54C)[C@]2(C)CO)[C@H](O)[C@@H](O[C@@H]2O[C@H](CO)[C@@H](O)[C@H](O)[C@H]2O)[C@H]1O [Saikosaponin A] | – | 23.1 | 40.9 | 46.1 | 23.8 | 28.7 | 42.2 | 45 |
| CC1(C)Cc2c(sc(NC(=O)c3ccn[nH]3)c2C(N)=O)C(C)(C)O1 | 103% and 101% | 109 | 96.6 | 93.3 | 110 | 102 | 101 | 104 |
| NC(=O)c1cccc(-c2cc(Nc3ccc(OC(F)(F)F)cc3)ncn2)c1 | – | 26.8 | 70.1 | 58.7 | 102 | 102 | 43.7 | 55.3 |
| CCn1cc(-c2ccnc3[nH]c(-c4cccc(CN(C)C)c4)cc23)c(-c2ccc(NC(=O)N(C)C)cc2)n1 | 36.2% and 51.2% | 45.9 | 30.3 | 27 | 1.95 | 2.96 | 1.06 | 7.2 |
| C[C@@H](Oc1cc(-n2cnc3ccc(CN4CCN(C)CC4)cc32)sc1C(N)=O)c1ccccc1C(F)(F)F | 31.9% and 32.9% | 34.1 | 35.9 | 34.3 | 16.8 | 7.12 | 4.11 | 17.1 |
| CC1(C)CC(=O)c2c(C(F)(F)F)nn(-c3ccc(C(N)=O)c(N[C@H]4CC[C@H](OC(=O)CN)CC4)c3)c2C1 | 21.8% and 27.1% | 25.3 | 29.4 | 24.4 | 2.89 | 4.44 | 14.6 | 22.1 |
| COc1cc(C2Oc3cc([C@H]4Oc5cc(O)cc(O)c5C(=O)[C@@H]4O)ccc3OC2CO)ccc1O (stereo partly specified) [Silibinin (Silybin)] | 95% and 94% | 92.2 | 97.5 | 110 | 98.8 | 98.4 | 104 | 116 |

| SMILES | cell viability ([1]; SRSF2 genotype: SRSF2 P95H/wt) | cell viability ([1]; SRSF2 genotype: SRSF2 wt/wt) [%] | cell viability ([2]; SRSF2 genotype: SRSF2 P95H/wt) [%] | cell viability ([2]; SRSF2 genotype: SRSF2 wt/wt) [%] | cell viability ([3]; SRSF2 genotype: SRSF2 P95H/wt) [%] | cell viability ([3]; SRSF2 genotype: SRSF2 wt/wt) [%] | cell viability ([4]; SRSF2 genotype: P95H/wt) [%] | cell viability ([4]; SRSF2 genotype: wt/wt) [%] |
| --- | --- | --- | --- | --- | --- | --- | --- | --- |
| Cc1ccc(/C=C2/C(=O)C3(C)CCC2C3(C)C)cc1 (stereo unspecified) [4-Methylbenzylidene camphor] | 105% and 97.8% | 96.1 | 90 | 108 | 95.5 | 104 | 89.4 | 99.7 |
| CC1(C)CC[C@]2(C(=O)O)CC[C@]3(C)C(=CC[C@@H]4[C@@]5(C)CC[C@H](O[C@@H]6O[C@H](C(=O)O)[C@@H](O)[C@H](O[C@@H]7OC[C@@H](O)[C@H](O)[C@H]7O)[C@H]6O)C(C)(C)[C@@H]5CC[C@]43C)[C@@H]2C1 [Momordin Ic] | – | 88.8 | 103 | 108 | 110 | 103 | 97.2 | 96.6 |
| CCCCCCCCC[C@H](O)CC(=O)CCc1ccc(O)c(OC)c1 [10-Gingerol] | 92.4% and 91.5% | 98.5 | 91.1 | 92.4 | 90 | 94 | 82.5 | 82.4 |
| Cc1nc(NC(=O)N2CCC[C@H]2C(N)=O)sc1-c1csc(C(C)(C)C)n1 | 98.3% and 99.5% | 89.9 | 64.9 | 63.3 | 72 | 86.6 | 61.8 | 61.9 |
| CC(=O)Oc1cc(C)c(OC(C)=O)c2ccccc12 [Menadiol Diacetate] | – | 95.2 | 49.6 | 53.5 | 15.3 | 7.05 | 5.63 | 11.2 |
| O=C(Nc1ccc(O)cc1)c1ccccc1O [Osalmid] | 98.1% and 108% | 98.3 | 93 | 95.8 | 107 | 109 | 99 | 87.3 |
| C/C(=C\CO)CCC[C@H](C)CCC[C@H](C)CCCC(C)C [Phytol] | 97% and 93.1% | 96 | 89.1 | 103 | 85.5 | 92.6 | 80.5 | 82.6 |
| CC(C)(CO)n1cc(C(=O)c2cncc(NC(=O)Cc3ccc(Cl)cn3)c2)c2cnc(N)nc21 | 104% | 111 | 115 | 109 | 64.3 | 76.5 | 107 | 93.4 |
| O=C(NCCN1CCOCC1)Nc1ccc(C(=O)/C=C/c2cccc(N3CCOCC3)n2)cc1 | – | 15.2 | 21.2 | 19.2 | 1.13 | 1.01 | 5.44 | 16.6 |
| CC1=C(/C=C/C(C)=C/C=C/C(C)=C\C(=O)O)C(C)(C)CCC1 [Isotretinoin] | 91.5% and 95.7% | 87.2 | 69.3 | 76.9 | 65.4 | 81.5 | 15.7 | 41.8 |
| Cc1ccc(NC(=O)c2cccc(C(C)(C)C#N)c2)cc1Nc1ccc2ncn(C)c(=O)c2c1 | 12.9% and 33% | 25.2 | 44 | 40.9 | 44.9 | 35.3 | 42.7 | 41.7 |
| CCC[C@H](Nc1nc(-c2ccc(NC(=O)NCC)c(OC)c2)ncc1C)c1cccnc1 | 10.5% and 35.4% | 31.9 | 7.27 | 10 | 1.24 | 1.12 | 0.85 | 2.78 |
| CC(Nc1nc(N2CCCC2)nc2ccccc12)c1ccccc1 (stereo unspecified) [Importazole] | – | 29.2 | 46.3 | 64.7 | 51.2 | 48.2 | 51.8 | 58.2 |
| Cc1ncc(-c2ccnc(Nc3ccc(S(C)(=O)=O)cc3)n2)n1C(C)C | 45.1% and 45.5% | 32.4 | 10.9 | 5.22 | 1.23 | 0.38 | 0.94 | 15.2 |
| O=C(Cc1cccc(OC(F)(F)F)c1)Nc1ccc(CCCCc2nnc(NC(=O)Cc3ccccn3)s2)nn1 | – | 58.5 | 23.7 | 21.2 | 44.3 | 53.4 | 20.1 | 24.8 |
| COc1cc(O)cc(O)c1C(=O)C=Cc1ccccc1 [Cardamonin] | – | 77.8 | 54.5 | 70.9 | 33.1 | 74.1 | 52.6 | 51.2 |
| Cc1cc(C)c(Nc2ccnc(Nc3ccc(C#N)cc3)n2)c(C)c1 [Dapivirine (TMC120)] | – | 45.5 | 86 | 70.6 | 75 | 81.1 | 69 | 31.3 |

Reference: the supplement of paper PMC10981050
